# Compound activity from PubChem.
# Most compounds without a hit are left out; they make up all but 1.7% or so of the library.
# ARNT-TACC3 inh: disruptors of ARNT/TACC3 protein interaction, primary screen, biochemical, AlphaScreen, single concentration; Transforming acidic coiled-coil-containing protein 3 (Homo sapiens), Q9Y6A5; AlphaScreen His-ARNT PAS-B/GST-TACC3 binding, luminescence; TACC3 fragment carries E629A point mutation; inhibition, % at 9.99 µM; 0.66% of 390,000 active; AID 623870, 2012;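 active means mean inhibition of replicates at least 50% and at least half of replicates each reaching 50%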;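 further: 0% = complete ARNT plus TACC3 wells and 100% = ARNT alone without TACC3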
# aDG glyco act: activators of alpha-DG glycosylation, primary screen, uHTS, Pro5-aDG cells, AlphaScreen. alpha-DG glycosylation AlphaScreen (IIH6); 0% Pro5, 100% B10-LARGE cell signal. activation, % at 10 µM. 0.22% of 360,000 active. AID 624168, 2012;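 active means activation of at least 8% versus controls, or a plate z-score of at least 8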;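 further: Pro5 are CHO cells carrying HIG-tagged alpha-DG that lacks glycosylation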
# N-glyco inh: increase of ERlucT glycosylation luciferase signal, primary screen, N-linked glycosylation inhibitor project, D54 ERlucT cells, luminescence, set 2 | D54 ERlucT glycosylation luciferase reporter, 24 h; percent of 100 nM tunicamycin response | reporter increase, % at 12.5 µM | 0.23% of 360,000 active | AID 588692, 2011;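 active means mean luciferase reporter signal, scaled so untreated is 0 and the glycosylation-blocking control 100, at or above a set limit in every replicate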;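 further: luciferase carries N-glycosylation sites so blocking glycosylation raises the light; 0% = median of neutral control wells and 100% = median of 100 nM tunicamycin wells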
# H9c2 protect: cardioprotection against H2O2-induced cell death, primary screen, uHTS, H9c2 cells, ATPLite luminescence; H9c2 cardiomyocytes, H2O2 injury protection, 2 h; protection from H2O2 cell death, % at 20 µM; 0.63% of 360,000 active; AID 588492, 2011;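 active means compounds giving at least 50% protection of heart cells from peroxide-induced death in the single-dose screen, raw or plate-pattern-corrected value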;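 further: 0% = DMSO wells with peroxide and 100% = DMSO wells without peroxide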
# Vif inh: HIV Vif self-association inhibitors, primary screen, imaging, HEK293T, single point; 0.35% of 340,000 active; AID 602346, 2012; inhibition, % at 7.49 µM; HEK293T cells, Vif self-association by quenched fluorescence, 24 h; in the data active means inhibition above about 50%, passing the limit was not always enough
# ARNT Alpha ctr-1: AlphaScreen signal interference compounds, dose response, artefact control for ARNT-TACC3 interaction inhibitor project, biochemical, luminescence, cherry-pick. His-ARNT PASB-GST AlphaScreen artifact counter-screen. AC50, µM (top dose mostly 68 µM), without a hit: at the top dose activity change, negative = signal decrease. 50% of 1,200 active. shares compounds with ARNT-TACC3 inh. AID 651705, 2012;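 active means every separate test run was called active for a drop in luminescence, with AC50 within twice the top valid dose, actives reach about 71 µM in these data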
# ARNT Alpha ctr-2: AlphaScreen signal interference by compounds, dose response, artefact control for ARNT/TACC3 disruptor project, biochemical, dual-tagged ARNT, dry powder; shares compounds with ARNT-TACC3 inh; Dual-tagged His-ARNT PASB-GST AlphaScreen artifact counter-screen; AC50, µM; 70% of 45 active; AID 720564, 2013;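 active means luminescence drop, with half-maximal potency fitted within twice the sample's top valid dose, cut at about 70 µM in these data; inactive means the rest, including signal moving the wrong way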
# Starred values were filed as active, the others as inactive; nt = no result shown; [ ] = dose if it differs, or a comment.
SMILES,ARNT-TACC3 inh,aDG glyco act,N-glyco inh,H9c2 protect,Vif inh,ARNT Alpha ctr-1,others
CC(C)(C)N1C(=O)c2ccccc2NC(=O)N1Cc1ccccc1,12,0,0,1,16,nt,
O=C(Nc1nc(-c2ccccn2)cs1)c1ccc(S(=O)(=O)N2CCOCC2)cc1,nt,nt,nt,nt,nt,nt,ARNT Alpha ctr-2=6.5*
Cc1ccccc1Nc1nnc(SCC(=O)NC(=O)NCc2ccco2)s1,62*,0,0,-3,-16,-12%,
O=C(C[C@H]1C[C@H]2c3cc(NS(=O)(=O)c4ccccc4)ccc3O[C@H]2[C@@H](CO)O1)NC1CCCC1,-11,nt,nt,nt,nt,nt,
COc1cccc(C(=O)Nc2nnc(-c3cccs3)o2)c1,52*,0,1,22,-12,67µM*,
CCOC(=O)C1CCCN(CC(=O)Nc2c(C(=O)OC)[nH]c3ccc(C)cc23)C1 (configuration not stated),-4,0,0,4,4,nt,
O=C(CCc1nc2ccccc2c(=O)[nH]1)NCc1cccc(Cl)c1,1,0,0,37,1,nt,
O=C(c1cccc(F)c1)N1CCCCN2[C@H](CO)[C@H](c3ccc(-c4ccc(F)cc4)cc3)[C@H]2C1,5,nt,nt,nt,nt,nt,
COc1cc(CCNc2ccc3nnc(-c4ccccc4)n3n2)cc(OC)c1OC,56*,2,7,56*,-3,68µM*,
NC(=O)CSc1nnc(-c2cccs2)n1Cc1ccco1,-3,0,3,1,-3,nt,
O=C(N[C@@H]1CC[C@H](CCn2cc(-c3ccccn3)nn2)O[C@@H]1CO)c1ccncc1,66*,0,nt,nt,nt,33µM*,
O=C(Nc1ccc2c(c1)[C@H]1C[C@@H](CC(=O)N3CCOCC3)O[C@@H](CO)[C@H]1O2)C1CCC1,-9,nt,nt,nt,nt,nt,
CCOc1ccccc1Nc1cc2n(c(=O)n1)CCc1cc(OC)c(OC)cc1-2,18,0,3,7,-11,nt,
O=C(Nc1ccc(F)cc1)N1C[C@@H]2[C@H](c3ccccc31)[C@H](CO)N2C(=O)Cc1ccncc1,7,nt,nt,nt,nt,nt,
COc1ccc(NC(=O)N(C)C[C@H]2OCCCC[C@@H](C)Oc3ccc(NC(=O)c4ccccc4)cc3C(=O)N([C@@H](C)CO)C[C@@H]2C)cc1,-3,nt,nt,nt,nt,nt,
CCSc1nnc(NC(=O)c2ccccn2)s1,52*,1,-6,14,nt,31µM*,
N#CC1=C(N)Oc2n[nH]c(-c3ccccn3)c2C1c1c(F)cccc1Cl (configuration not stated),55*,0,9,1,-3,-8%,
Cc1cc(Nc2ccc(F)cc2)n2nc(C)nc2n1,nt,0,0,-3,7,nt,
COc1ccc(NC(=O)N(C)C[C@H]2Oc3ccc(NS(=O)(=O)c4ccc(OC)cc4)cc3CC(=O)N([C@H](C)CO)C[C@H]2C)cc1,-5,nt,nt,nt,nt,nt,
CCCCC(=O)NC(c1ccc(N(C)C)cc1)c1ccc2cccnc2c1O (configuration not stated),60*,0,-11,31,-6,11µM*,
CNC[C@H]1Oc2c(NS(=O)(=O)c3cn(C)cn3)cccc2C(=O)N([C@@H](C)CO)C[C@@H]1C,5,nt,nt,nt,nt,nt,
CS(=O)(=O)c1ccccc1-c1nnc(NC(=O)c2ccc3ncsc3c2)o1,50*,0,3,9,-2,-38%,
Oc1c(C(Nc2cccc(C(F)(F)F)c2)c2ccncc2)ccc2cccnc12 (configuration not stated),53*,0,-12,43,-3,4.1µM*,
COCCNC(=O)[C@H]1[C@H](CO)[C@H]2Cn3c(ccc(-c4ccccc4F)c3=O)[C@H]2N1C(=O)C1CCCC1,-3,nt,nt,nt,nt,nt,
COCc1cn(CC[C@H]2CC[C@@H](NC(=O)c3ccncc3)[C@@H](CO)O2)nn1,-19,nt,nt,nt,nt,nt,
C[C@@H]1CN([C@@H](C)CO)C(=O)c2cc(-c3cccc(C(=O)N(C)C)c3)cnc2O[C@@H]1CN(C)S(=O)(=O)c1cccc(F)c1,2,nt,nt,nt,nt,nt,
CCOc1ccc(NC2=CC(=O)C(=O)c3ccccc32)cc1,39,7,-20,-20,-14,nt,
